The record followed here is PubChem BioAssay (NCATS).

A short description of experiment [1]: Primary qHTS for small molecule stabilizers of the endoplasmic reticulum resident proteome: Secreted ER Calcium Modulated Protein (SERCaMP) assay (AID 1508630). Particulars: SH-SY5Y GLuc-SERCaMP (Gaussia luciferase released on ER calcium loss) secretion, thapsigargin, luminescence; series mostly up to 38.4 µM. The method in brief: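 The SH-SY5Y reporter protocol was run at 3 concentrations up to 38.3 uM (primary) or 11 concentrations (follow-up): 16 h compound, 100 nM thapsigargin for 4 h, then extracellular luciferase luminescence.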

Experiment [2] concerns the target Cytochrome P450 2D6 (Homo sapiens) (UniProt P10635). Description: Cytochrome P450 family 2 subfamily D member 6 (CYP2D6) small molecule antagonists: luciferase biochemical (cell-free) qHTS assay (AID 1645840; active = well fitted curve in the direction sought with a large enough effect in the repeat runs; an effect the other way counts as inactive or inconclusive; also: nearly all actives have a fitted effect of over 55% in size; also: potency is read from the fitted curve at half-maximal effect). The following applies: P450-Glo CYP2D6 enzyme, luciferin luminescence, 1 h; series mostly up to 57.4 µM. The essentials:
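P450-Glo CYP2D6 system: proluciferin substrate converted by enzyme to luciferin, read by luminescence proportional to activity. Enzyme-substrate mix with compound 10 min at room temperature, then NADPH regeneration 1 h before detection reagent.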

The nature of experiment [3]: Primary qHTS for inhibitors of nuclear receptor binding SET domain protein 2 (NSD2) in an isogenic RCH-ACV NSD2 p.E1099K mutant (9B) (AID 1645876). Also: nearly all actives have a fitted effect of over 70% in size. Also: potency is read from the fitted curve at half-maximal effect. Particulars: RCH-ACV (leukaemia line) NSD2 E1099K (9B) viability, CellTiter-Glo, 72 h; series mostly up to 44.9 µM. For orientation: In qHTS, concentration-response curves come from the screen itself.
The next experiment concerns the target Papain (Carica papaya) (UniProt P00784). Kind of experiment: Primary qHTS assay for inhibitors of the protease papain (AID 1645873).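 Also: papain turnover of Z-FR-AMC read as the AMC fluorescence gain over 10 min.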 Particulars: papain Z-FR-AMC cleavage, AMC fluorescence; series mostly up to 49.8 µM.
The target of experiment [4] is N-terminal Xaa-Pro-Lys N-methyltransferase 1 (Homo sapiens) (UniProt Q9BV86). Description: Confirmatory qHTS for Inhibitors of N-terminal methyltransferase 1 (NTMT1): MTaseGlo Assay (AID 1645874).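 Also: luminescence from SAH made as NTMT1 methylates SPKRIA peptide using SAM; nearly all actives have a fitted effect of over 65% in size.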 The following applies: NTMT1 enzyme, MTase-Glo SAH luminescence; series mostly up to 100 µM. The method in brief: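 Inhibition was derived from luminescence after SAH-to-ATP conversion, scaled between no-enzyme and DMSO wells, then fitted by 4-parameter Hill. Conditions: 125 nM NTMT1, 100 uM SAM, 1 uM SPKRIA, 30 min RT.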
N-terminal Xaa-Pro-Lys N-methyltransferase 1 (Homo sapiens), sequence (Q9BV86 whole entry, looked up): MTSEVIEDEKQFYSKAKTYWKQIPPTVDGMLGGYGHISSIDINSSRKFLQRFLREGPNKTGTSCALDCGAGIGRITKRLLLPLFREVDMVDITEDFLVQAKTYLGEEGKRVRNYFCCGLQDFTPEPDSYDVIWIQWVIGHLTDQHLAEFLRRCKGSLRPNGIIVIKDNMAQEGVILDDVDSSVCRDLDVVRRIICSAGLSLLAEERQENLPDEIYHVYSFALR

Experiment [5] concerns the target Cytochrome P450 2C9 (Homo sapiens) (UniProt P11712). Description: Cytochrome P450 family 2 subfamily C member 9 (CYP2C9) small molecule antagonists: luciferase biochemical (cell-free) qHTS assay (AID 1645842; active = well fitted curve in the direction sought with a large enough effect in the repeat runs; an effect the other way counts as inactive or inconclusive; also: nearly all actives have a fitted effect of over 55% in size; also: potency is read from the fitted curve at half-maximal effect). The following applies: P450-Glo CYP2C9 enzyme assay, luciferin luminescence; series mostly up to 57.4 µM. The method in brief: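 P450-Glo CYP2C9 system: proluciferin substrate with enzyme in mix containing 0.4% BSA, 10 min at room temperature, then NADPH regeneration solution added and incubated 1 h at 37C. Detection reagent stopped reaction; luminescence read after 20 min as RLU.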

Experiment [6] can be described thus: A High-Content qHTS Against Drug Library for the Identification of Small Molecules that Inhibit DYT1 Early Onset Primary Dystonia-Associated Cell Pathology (AID 1645839; calls by dose curve; also: potency is read from the fitted curve at half-maximal effect). Particulars: HEK293 Flp-In EGFP-delE TorsinA, punctate imaging, 48 h; series mostly up to 46.1 µM. The essentials: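 High-content imaging quantified EGFP-TorsinA mislocalization in HEK293-derived cells inducibly expressing DYT1 mutant torsinA, after 48 h exposure to compound given together with tetracycline induction. Cell count served as a toxicity channel alongside %pathology.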

The target of experiment [7] is Cytochrome P450 3A4 (Homo sapiens) (UniProt P08684). Kind of experiment: Cytochrome P450 family 3 subfamily A member 4 (CYP3A4) small molecule antagonists: luciferase qHTS assay (AID 1645841; active = well fitted curve in the direction sought with a large enough effect in the repeat runs; an effect the other way counts as inactive or inconclusive; also: nearly all actives have a fitted effect of over 45% in size). Particulars: P450-Glo CYP3A4 enzyme assay, luciferin luminescence; series mostly up to 57.4 µM. The method in brief: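 Luminescent CYP3A4 activity readout: compounds plus enzyme-substrate mix 10 min at room temperature, reaction started with NADPH regenerating system for 1 h, stopped with detection reagent, read after 20 min. Ketoconazole served as control.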
Cytochrome P450 3A4 (Homo sapiens), sequence (P08684 whole entry, looked up): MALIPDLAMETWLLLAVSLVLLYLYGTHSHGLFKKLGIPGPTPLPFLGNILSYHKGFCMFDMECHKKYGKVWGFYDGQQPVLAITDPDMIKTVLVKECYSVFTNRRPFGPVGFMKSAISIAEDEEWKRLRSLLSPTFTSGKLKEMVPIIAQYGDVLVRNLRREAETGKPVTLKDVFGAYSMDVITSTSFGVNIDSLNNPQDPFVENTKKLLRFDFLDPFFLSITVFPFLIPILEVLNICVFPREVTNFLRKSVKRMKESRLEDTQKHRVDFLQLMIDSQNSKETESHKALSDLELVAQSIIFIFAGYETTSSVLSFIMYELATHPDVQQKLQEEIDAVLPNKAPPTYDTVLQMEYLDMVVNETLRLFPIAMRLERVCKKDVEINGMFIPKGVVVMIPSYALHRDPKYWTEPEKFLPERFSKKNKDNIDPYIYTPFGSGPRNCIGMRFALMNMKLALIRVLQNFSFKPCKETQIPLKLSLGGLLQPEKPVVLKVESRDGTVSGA

Each structure is given as a SMILES string. Several values for one entry are separate records, joined by “and”; a condition that tells them apart may be missing. Equal values may be shown once. Inconclusive results are not listed. Activity calls are given as the source filed them. Unless noted, calls follow the shape of the dose curve; as a rule, active = well fitted curve in the direction sought with a large enough effect; inconclusive = small, poorly fitted or top-dose-only effect, or another doubt; inactive = no such curve, though single readings can be large; an effect the other way counts as inactive or inconclusive.

Cytochrome P450 2C9 (Homo sapiens), sequence (P11712 whole entry, looked up): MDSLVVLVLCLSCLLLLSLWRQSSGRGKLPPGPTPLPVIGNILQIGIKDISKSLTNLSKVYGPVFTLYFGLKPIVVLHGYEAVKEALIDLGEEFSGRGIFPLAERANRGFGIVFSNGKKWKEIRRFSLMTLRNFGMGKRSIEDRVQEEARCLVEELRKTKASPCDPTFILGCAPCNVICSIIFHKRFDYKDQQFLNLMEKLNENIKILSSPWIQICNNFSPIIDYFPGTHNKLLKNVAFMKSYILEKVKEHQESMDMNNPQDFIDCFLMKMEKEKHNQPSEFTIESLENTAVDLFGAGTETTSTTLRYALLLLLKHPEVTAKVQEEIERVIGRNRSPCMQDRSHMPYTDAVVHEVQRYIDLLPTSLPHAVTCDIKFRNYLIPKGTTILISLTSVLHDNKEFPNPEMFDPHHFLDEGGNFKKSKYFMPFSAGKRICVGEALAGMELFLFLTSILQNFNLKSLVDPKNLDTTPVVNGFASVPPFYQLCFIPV
Papain (Carica papaya), sequence (P00784 whole entry, looked up): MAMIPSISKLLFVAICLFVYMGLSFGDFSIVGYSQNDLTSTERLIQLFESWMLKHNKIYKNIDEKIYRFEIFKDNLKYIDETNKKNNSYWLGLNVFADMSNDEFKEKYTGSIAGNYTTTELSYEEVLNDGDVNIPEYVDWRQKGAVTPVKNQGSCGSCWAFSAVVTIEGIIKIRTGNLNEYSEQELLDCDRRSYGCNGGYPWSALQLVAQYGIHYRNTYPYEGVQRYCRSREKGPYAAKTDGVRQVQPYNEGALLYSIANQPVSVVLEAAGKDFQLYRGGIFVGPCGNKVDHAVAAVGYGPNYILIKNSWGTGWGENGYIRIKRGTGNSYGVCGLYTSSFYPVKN
Cytochrome P450 2D6 (Homo sapiens), sequence (P10635 whole entry, looked up): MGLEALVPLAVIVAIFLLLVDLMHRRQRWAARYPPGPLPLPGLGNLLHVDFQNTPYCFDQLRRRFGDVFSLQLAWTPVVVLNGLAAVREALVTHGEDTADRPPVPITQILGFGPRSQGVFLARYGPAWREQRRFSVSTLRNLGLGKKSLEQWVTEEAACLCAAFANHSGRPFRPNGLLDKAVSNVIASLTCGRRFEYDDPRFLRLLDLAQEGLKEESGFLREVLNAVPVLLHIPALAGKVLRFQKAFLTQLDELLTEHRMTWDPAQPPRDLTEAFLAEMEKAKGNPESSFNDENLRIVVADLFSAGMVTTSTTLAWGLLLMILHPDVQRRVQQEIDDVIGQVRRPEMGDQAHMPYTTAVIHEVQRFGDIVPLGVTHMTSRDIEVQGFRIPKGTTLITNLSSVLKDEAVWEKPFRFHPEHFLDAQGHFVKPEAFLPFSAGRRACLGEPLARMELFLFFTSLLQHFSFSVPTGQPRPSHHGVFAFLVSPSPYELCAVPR

As to `O=C(Nc1ccccc1Br)N[C@@H]1CCN(c2ccc(C(F)(F)F)cn2)C1`, the Potency result in experiment [1] was “inactive”. Besides, the Potency in experiment [2] is 15.1 µM (active).
For `CC(C)n1nc(-c2ccc3oc(N)nc3c2)c2c(N)ncnc21`, the Potency entry in experiment [1] and in experiment [2] was “inactive” throughout. In experiment [3], the Potency is 36.5 nM (active) and 29.5 nM (active).
With `Cc1c(NC(=O)c2ccc(C(C)(C)C)cc2)cccc1-c1cn(C)c(=O)c(Nc2ccc(C(=O)N3CCOCC3)cc2)n1`, the Potency entry in experiment [1], in experiment [2] and in experiment [3] was “inactive” in each case.
With `O=c1c(-c2ccc(O)cc2)coc2cc(O)ccc12`, the Potency entry in experiment [1], in experiment [2] and in experiment [4] was “inactive” each time. Also, the molecule was called inactive in the experiment with Papain (Carica papaya).
Regarding `CC(C)C(=O)Nc1ncc(-c2cc(C(F)F)nn2-c2c(Cl)cccc2Cl)s1`, in experiment [1], the Potency entry is “inactive”. Besides, the figures for the Potency in experiment [2], in experiment [5] and in experiment [3] were 10.7 µM (active), 5.35 µM (active) and 23 µM (active), respectively.
Take `COc1cc2ncnc(-n3nc(-c4ccccn4)nc3N)c2cc1OC`: the Potency result in experiment [1] was “inactive”. Moreover, the values for the Potency in experiment [2] and in experiment [3] were 7.56 µM (active) and 1.59 µM (active), respectively.
In the case of `O=C1Nc2ccc(Cl)cc2C(C#CC2CC2)(C(F)(F)F)O1` (stereo not given), the Potency result in experiment [1] is “inactive”. Moreover, the Potency in experiment [2] was 16.9 µM (active).
As for `Clc1ccc(-c2nc3sccn3c2C=NOCc2ccc(Cl)c(Cl)c2)cc1`, the Potency result in experiment [1] and in experiment [2] was “inactive” each time.
For `Cc1nc(N)sc1-c1ccnc(Nc2ccc(N3CCOCC3)cc2)n1`, the Potency entry in experiment [1] and in experiment [2] was “inactive” each time. For the same molecule, the Potency is 6.01 µM (active) in experiment [5]; 409 nM (active) and 590 nM (active) in experiment [3].
On to `CCOc1ccc(Nc2nc(-c3c(C)nc4ccccn34)cs2)cc1`, for which the Potency result in experiment [1] and in experiment [4] was “inactive” throughout. The Potency in experiment [2] was 15.1 µM (active); in experiment [3] it was 0.183 µM (active).
For `O=C(O)CCC1CCC(c2cc(F)ccc2F)(S(=O)(=O)c2ccc(Cl)cc2)CC1` (stereo not given), the Potency entry in experiment [1] and in experiment [2] was “inactive” in each case.
Consider `O=C1NCC2(CCN(CCc3ccccc3)CC2)O1`, for which the Potency entry in experiment [1], in experiment [6], in experiment [5] and in experiment [3] was “inactive” in each case. Moreover, the result (in experiment [7]; in the experiment with Papain (Carica papaya)) was inactive.
In the case of `CC/C(=C(\c1ccccc1)c1ccc(OCCN(C)C)cc1)c1ccccc1`, the Potency result in experiment [1] and in experiment [3] was “inactive” throughout. In experiment [6], the Potency was 11.2 µM (active). Further, in the experiment with Papain (Carica papaya), the molecule was classed as inactive.
As to `Nc1ncnc2ccccc12`, the Potency result in experiment [1] and in experiment [3] was “inactive” each time.
Regarding `COc1cccc(-c2cc(=O)c3ccccc3o2)c1N`, the Potency result in experiment [1] and in experiment [3] was “inactive” each time. The outcome with Papain (Carica papaya) was inactive.
As for `CCc1ccc(OCc2ccccc2C(=O)Nc2ccc3nc(C)cc(N)c3c2)cc1`, in experiment [1], the Potency entry was “inactive”. Moreover, the results for the Potency in experiment [2] and in experiment [3] were 0.213 µM (active) and 2.63 µM (active), respectively.
In the case of `CN(C)Cc1cccc(N=C(c2ccccc2)c2c(O)[nH]c3cc(C(=O)N(C)C)ccc23)c1`, the Potency result in experiment [1] is “inactive”. For the same molecule, the Potency in experiment [3] is 16.6 µM (active).
For the molecule `Clc1ccc(C(c2ccc(Cl)cc2)n2cc[n+](CC(OCc3ccc(Cl)cc3Cl)c3ccc(Cl)cc3Cl)c2)cc1` (stereo not given), the Potency entry in experiment [1] was “inactive”. For the same molecule, the result in the experiment with Papain (Carica papaya) was inactive. In experiment [3], the Potency is 5.25 µM (active).
In the case of `CC(C)n1cnc2c(NCCCCCCNC(=O)OC(C)(C)C)nc(NCCO)nc21`, the Potency result in experiment [1] is “inactive”. In addition, the Potency in experiment [3] is 14.8 µM (active).
As to `COc1ccc(-c2cc(=O)c3c(O)cc(O)cc3o2)cc1O`, the Potency result in experiment [1] was “inactive”. For the same molecule, the Potency in experiment [3] was 11.8 µM (active).
The corresponding values for `CC(C)[C@H](CO)Nc1nc(Nc2ccc(C(=O)O)c(Cl)c2)c2ncn(C(C)C)c2n1` are “inactive” and “inactive”.
With `Oc1ccc(C2=Cc3ccc(O)cc3OC2)cc1`, the Potency entry in experiment [1] is “inactive”. Further, the Potency in experiment [3] was 1.18 µM (active).
The corresponding values for `CNC(=O)c1ccc2cc(C3(O)CCn4cncc43)ccc2c1` (stereo not given) are “inactive” and “inactive”.
Regarding `CNC1CCC(N(Cc2cccc(-c3ccncc3)c2)C(=O)c2sc3c(F)ccc(F)c3c2Cl)CC1` (stereo not given), the Potency entry in experiment [1] was “inactive”. Moreover, the Potency in experiment [3] is 8.33 µM (active) and 8.17 µM (active).
Regarding `CC(C)(C)COc1ccc(-n2cc(C(=O)O)cn2)cc1C#N`, the Potency entry in experiment [1] and in experiment [3] was “inactive” throughout.
